From PubChem BioAssay
Shown are actives, neighbours in structure and some others; about 9.2% of the full set was active somewhere.
ELG1 DNA repair = ELG1-dependent DNA repair inhibition. HEK293T ELG1-luciferase reporter, luminescence, 16 h; DNA damage induced by 5-fluorouridine. Potency, µM (highest dose often 46.1 µM), without a hit: top-dose activity change, negative = inhibition, actives largely listed as inhibitors. 330,000 compounds, 2.3% hits; further: on the % scale 0 is the no-effect control and ±100 the full control effect; nearly all actives have a fitted effect of over 55% in size
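Cells (2,000 per well) received 5-fluorouridine plus test compound or DMSO and were incubated 16 hr at 37 °C, 5% CO2. Luciferase activity was read by luminescence 30 min after ONE-Glo addition; signal suppression marked inhibition of damage-induced ELG1 function.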
SMN2 splice enh = SMN2 splice variant enhancement. Potency, µM (titrated, usually from 46.1 µM), inactives show top-dose activity change, positive = activation, usual class: activators. 210,000 compounds, 2.8% hits. HEK293 SMN2-luciferase splicing reporter, luminescence, 30-36 h; further: % of control where 0% means no effect; nearly all actives have a fitted effect of over 55% in size
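qHTS luciferase splicing reporter: luminescence rises when SMN2 exon 7 is included in transfected HEK293 cells. Compound exposure lasted 30-36 h at 37C, with 4.5 mM final sodium butyrate as control, followed by a ONE-Glo read.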
ELG1 genotox = induces genotoxicity in HEK293T cells with luciferase-tagged ELG1 | HEK293T ELG1-luciferase reporter, luminescence, 16 h | Potency, µM (series often up to 46 µM), for the others: top-dose activity change, positive = activation, actives largely listed as activators | 330,000 compounds, 1.3% hits | AID 504466; further: % of control where 0% means no effect; nearly all actives have a fitted effect of over 60% in size
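HEK293T cells expressing luciferase-tagged ELG1 were exposed to compound or DMSO vehicle for 16 hr at 37 °C and 5% CO2. Luciferase activity was then measured with ONE-Glo after 30 min at room temperature.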
FLuc counter = counter-screen for miR-21 project: firefly luciferase inhibitors or activators; P08659; purified FLuc, Km substrates, luminescence inhibition; Potency, µM (titrated, usually from 57.5 µM), for inactives: at the top dose activity change, negative = inhibition, hits mostly inhibitors; 360,000 compounds, 6.9% hits; AID 588342;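 further: plate controls were vehicle for no effect and reference inhibitor for full effect; nearly all actives have a fitted effect of over 55% in size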
Target sequence (P08659 whole entry, looked up): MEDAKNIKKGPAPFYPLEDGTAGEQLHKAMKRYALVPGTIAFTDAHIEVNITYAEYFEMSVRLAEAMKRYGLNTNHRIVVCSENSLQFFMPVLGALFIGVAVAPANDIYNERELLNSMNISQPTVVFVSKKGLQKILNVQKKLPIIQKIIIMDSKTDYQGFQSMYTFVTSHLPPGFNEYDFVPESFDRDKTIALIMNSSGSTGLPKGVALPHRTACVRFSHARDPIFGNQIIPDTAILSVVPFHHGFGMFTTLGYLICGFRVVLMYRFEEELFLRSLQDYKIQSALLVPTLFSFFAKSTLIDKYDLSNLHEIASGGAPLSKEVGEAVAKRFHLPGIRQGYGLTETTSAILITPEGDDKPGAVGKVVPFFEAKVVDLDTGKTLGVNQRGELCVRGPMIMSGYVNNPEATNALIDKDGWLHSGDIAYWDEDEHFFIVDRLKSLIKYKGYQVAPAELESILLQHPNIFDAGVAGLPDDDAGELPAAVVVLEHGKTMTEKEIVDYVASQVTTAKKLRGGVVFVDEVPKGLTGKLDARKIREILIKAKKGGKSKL
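Purified P. pyralis luciferase (10nM final) with 10uM D-luciferin and 10uM ATP (Km levels) in 50mM Tris acetate pH 7.5, 10mM Mg acetate, 0.01% Tween-20, 0.05% BSA; qHTS 6-point titration, ~60 µM downward; luminescence read.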
NPC1 prom act = NPC1 promoter activation | Potency, µM (doses to about 9.22 µM), for the others: top-dose activation, hits mostly activators | 320,000 compounds, 2.4% hits | Huh7 NPC1 promoter luciferase reporter, 24 h; further: % of control where 0% means no effect; nearly all actives have a fitted effect of over 60% in size
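Luciferase expression driven by the NPC1 promoter was measured in stably transfected Huh7 cells after a 24 h compound incubation, using a luciferase reagent and a luminescence read.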
Rab9 promoter act = activates the Rab9 promoter | 320,000 compounds, 2.8% hits | Huh7 Rab9 promoter-luciferase reporter, luminescence, 24 h | Potency, µM (doses to about 9.22 µM), without a hit: at the highest dose activation, negative = inhibition, hits mostly activators; further: % of control where 0% means no effect; nearly all actives have a fitted effect of over 60% in size
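Quantitative HTS format; Huh7 Rab9-luciferase reporter cells (1500/well) receive compound 2 h post-plating, incubate 24 h at 37 °C, then get luciferase reagent for 10 min before luminescence reading.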
An asterisk follows results filed as active; ? = inconclusive; / = no result shown; [ ] = another dose, or the depositor's remark. The call rests on the fitted dose curve; in most records, active means well fitted curve in the direction sought with a large enough effect; inconclusive means small, poorly fitted or top-dose-only effect, or another doubt; inactive means no such curve, though single readings can be large; an effect the other way counts as inactive or inconclusive. Potency means the concentration at half of the fitted maximal effect.

SMILES	ELG1 DNA repair	SMN2 splice enh	ELG1 genotox	FLuc counter	NPC1 prom act	Rab9 promoter act
COc1ccc([N+](=O)[O-])cc1Nc1ncnc2ccccc12	0.2%	-25.4%	-1.0%	9.1%	-7.4%	-0.7%
CCN1C(=O)c2cccc3c(S(=O)(=O)Nc4ccccc4)ccc1c23	?	20µM*	?	-4.7%	-5.0%	-5.4%
CCc1ccc(S(=O)(=O)Nc2cccc(-c3ccc(N4CCOCC4)nn3)c2)cc1	/	/	/	8.49µM*	/	/
COc1ccc(Nc2nc(-c3ccc4c(c3)NC(=O)CO4)cs2)cc1	16.4µM*	-63.9%	-10.0%	?	8.5%	17.8%
c1ccc(-c2nnc(CSc3nncs3)o2)cc1	?	?	23.1µM*	?	27.9%	25.2%
O=C(NCc1ccc2c(c1)OCO2)c1cnc2n(c1=O)CCS2	13.4%	7.0%	-1.3%	-1.1%	3.3%	-5.7%
Clc1cccc(-c2nc(NCCCN3CCOCC3)c3ccccc3n2)c1	?	-48.5%	-17.6%	-3.6%	1.4%	-0.1%
O=C(CSc1nnc(-c2ccco2)n1Cc1ccccc1)NCc1ccccc1	20.6µM*	-6.2%	-1.9%	1.4%	-2.4%	-6.2%
COc1cccc(C(=O)Nc2ccncc2)c1OC	-10.4%	/	-1.9%	-8.7%	-4.3%	-6.1%
O=S(=O)(Nc1cccc(-c2ccc3nncn3n2)c1)c1ccc(Cl)s1	11.5%	7.8%	4.7%	-15.1%	-4.3%	1.2%
Cc1ccc2nc(NC(=O)CSc3nc4ccccc4o3)sc2c1	?	-11.2%	?	-15.3%	3.9%	12.0%
CC1Cc2ccccc2N1C(=O)CSc1nncn1C (centres undefined)	12.5%	15.8%	0.9%	-1.1%	-1.8%	6.0%
COc1cc2c(cc1OC)C(C)N(C(=O)c1cccc([N+](=O)[O-])c1)CC2 (centres undefined)	18.3µM*	?	-8.8%	0.4%	1.2%	-3.4%
O=C(N/N=C/c1cccnc1)c1cc(O)c(O)c(O)c1	16.4%	/	1.1%	-19.1%	0.2%	4.7%
O=C(Oc1ccc2ccccc2c1)c1cncc(Br)c1	8.9%	2.9%	4.1%	-14.9%	0.4%	-1.3%
Cc1ccccc1/C=N/Nc1nc2ccccc2[nH]1	?	/	-10.2%	10.7µM*	?	3.55µM*
CC(=O)NCCc1nc2cc(NC(=O)COc3cccc(C)c3)ccc2n1C	?	/	11.6%	?	22.7%	27.9%
Cc1ccc(/C=N/Nc2nc3ccccc3[nH]2)s1	?	10µM*	?	5.36µM*	2.82µM*	2.24µM*
NNC(=O)c1ccc(COc2ccc3c(c2)CCC3)cc1	?	?	-1.2%	?	?	?
O=C(Nc1nnc(-c2ccco2)o1)c1ccc2ccccc2c1	?	-1.0%	?	?	2.4%	-3.7%
O/C(=C\c1nc2ccccc2nc1/C=C(\O)c1ccccc1)c1ccccc1	?	?	-6.6%	1.07µM*	3.16µM*	4.47µM*
O=c1sc2ccccc2n1CCCOc1ccccc1	?	?	19.5%	10.7µM*	3.16µM*	2.51µM*
CCn1cc2nc(SCC(=O)Nc3cccc(Cl)c3C)n(Cc3ccc(Cl)cc3)c(=O)c2n1	/	7.4%	/	6.1%	/	/
CNc1snc(C)c1C(=O)OC(C)C(=O)NCc1ccccc1 (centres undefined)	-22.5%	/	1.0%	7.0%	1.1%	-0.2%
Nn1cnnc1SCC(=O)Nc1ccc(C2CCCCC2)cc1	?	?	?	5.36µM*	3.55µM*	?
COc1ccc(CCNC(=O)c2cc(-c3ccccc3OC)on2)cc1OC	16.4µM*	-28.8%	-16.0%	?	-2.3%	-4.0%
O=C(Cc1ccc(Cl)cc1)Nc1ccc(NC(=O)c2ccccc2)cc1	1.3%	0.6%[1.84 µM]	6.8%	2.6%	-0.7%	3.4%
